Assay [1] deals with T1, Ephrin type-B receptor 1 (Homo sapiens) (UniProt P54762).
T1 sequence (whole entry): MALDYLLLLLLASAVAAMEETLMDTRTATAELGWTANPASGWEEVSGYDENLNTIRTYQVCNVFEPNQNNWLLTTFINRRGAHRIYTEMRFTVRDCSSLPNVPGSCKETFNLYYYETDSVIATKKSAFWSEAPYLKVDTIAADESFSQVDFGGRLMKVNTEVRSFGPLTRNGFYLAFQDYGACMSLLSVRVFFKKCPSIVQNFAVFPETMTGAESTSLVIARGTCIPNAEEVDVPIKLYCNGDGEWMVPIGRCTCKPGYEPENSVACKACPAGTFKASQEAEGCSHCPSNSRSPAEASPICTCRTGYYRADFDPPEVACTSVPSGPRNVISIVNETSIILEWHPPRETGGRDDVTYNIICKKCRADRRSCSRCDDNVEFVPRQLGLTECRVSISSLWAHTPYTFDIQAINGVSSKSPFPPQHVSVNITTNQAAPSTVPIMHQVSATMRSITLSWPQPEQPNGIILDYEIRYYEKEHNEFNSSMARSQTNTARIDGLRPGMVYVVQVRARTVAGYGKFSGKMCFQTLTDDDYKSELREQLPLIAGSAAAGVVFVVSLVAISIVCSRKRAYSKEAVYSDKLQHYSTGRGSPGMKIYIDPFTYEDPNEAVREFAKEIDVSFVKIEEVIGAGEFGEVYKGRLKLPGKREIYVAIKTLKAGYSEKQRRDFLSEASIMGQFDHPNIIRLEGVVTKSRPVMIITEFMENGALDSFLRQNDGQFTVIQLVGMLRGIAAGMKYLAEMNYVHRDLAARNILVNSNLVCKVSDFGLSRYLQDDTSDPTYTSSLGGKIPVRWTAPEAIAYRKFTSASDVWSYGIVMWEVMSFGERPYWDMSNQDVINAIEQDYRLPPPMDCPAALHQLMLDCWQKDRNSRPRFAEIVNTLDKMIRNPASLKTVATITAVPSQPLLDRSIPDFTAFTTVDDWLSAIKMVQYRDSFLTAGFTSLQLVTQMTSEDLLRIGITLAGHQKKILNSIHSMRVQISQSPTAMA
The following applies: at 10 µM.

For assay [2], the target named is T2, Ephrin type-B receptor 2 (Homo sapiens) (UniProt P29323).
T2 sequence (whole entry): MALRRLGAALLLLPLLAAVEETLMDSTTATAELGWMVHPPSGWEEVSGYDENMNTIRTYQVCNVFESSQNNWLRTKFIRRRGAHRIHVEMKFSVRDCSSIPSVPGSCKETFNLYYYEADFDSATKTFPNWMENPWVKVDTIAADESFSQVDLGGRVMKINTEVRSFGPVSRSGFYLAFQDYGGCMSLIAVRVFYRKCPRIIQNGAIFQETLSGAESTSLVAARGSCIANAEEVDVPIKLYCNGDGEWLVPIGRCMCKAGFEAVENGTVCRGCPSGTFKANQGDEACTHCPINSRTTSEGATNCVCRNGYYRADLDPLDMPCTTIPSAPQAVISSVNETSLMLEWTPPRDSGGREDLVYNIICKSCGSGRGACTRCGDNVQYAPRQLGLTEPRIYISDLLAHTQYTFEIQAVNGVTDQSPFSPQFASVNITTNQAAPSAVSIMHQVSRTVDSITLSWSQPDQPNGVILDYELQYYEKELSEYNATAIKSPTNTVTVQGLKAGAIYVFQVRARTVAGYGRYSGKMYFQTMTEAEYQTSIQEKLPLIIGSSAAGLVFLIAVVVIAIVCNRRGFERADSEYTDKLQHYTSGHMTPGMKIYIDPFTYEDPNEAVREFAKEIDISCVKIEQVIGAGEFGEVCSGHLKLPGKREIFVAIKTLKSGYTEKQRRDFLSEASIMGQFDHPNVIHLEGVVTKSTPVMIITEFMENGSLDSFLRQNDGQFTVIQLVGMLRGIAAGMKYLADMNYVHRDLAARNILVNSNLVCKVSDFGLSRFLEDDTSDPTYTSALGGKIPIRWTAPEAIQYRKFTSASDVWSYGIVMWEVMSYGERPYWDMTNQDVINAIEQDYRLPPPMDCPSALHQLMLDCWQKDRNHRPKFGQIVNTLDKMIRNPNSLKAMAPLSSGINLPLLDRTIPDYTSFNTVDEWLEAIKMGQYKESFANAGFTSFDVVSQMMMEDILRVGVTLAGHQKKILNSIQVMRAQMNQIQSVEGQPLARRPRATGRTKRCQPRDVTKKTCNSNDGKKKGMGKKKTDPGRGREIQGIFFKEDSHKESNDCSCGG
As to conditions: at 1 µM; call rule not given here.

Assay [3] has as its target T2, Ephrin type-B receptor 2 (Homo sapiens). The following applies: at 10 µM.
For assay [4], the target named is T3, Ephrin type-B receptor 3 (Homo sapiens) (UniProt P54753).
T3 sequence (whole entry): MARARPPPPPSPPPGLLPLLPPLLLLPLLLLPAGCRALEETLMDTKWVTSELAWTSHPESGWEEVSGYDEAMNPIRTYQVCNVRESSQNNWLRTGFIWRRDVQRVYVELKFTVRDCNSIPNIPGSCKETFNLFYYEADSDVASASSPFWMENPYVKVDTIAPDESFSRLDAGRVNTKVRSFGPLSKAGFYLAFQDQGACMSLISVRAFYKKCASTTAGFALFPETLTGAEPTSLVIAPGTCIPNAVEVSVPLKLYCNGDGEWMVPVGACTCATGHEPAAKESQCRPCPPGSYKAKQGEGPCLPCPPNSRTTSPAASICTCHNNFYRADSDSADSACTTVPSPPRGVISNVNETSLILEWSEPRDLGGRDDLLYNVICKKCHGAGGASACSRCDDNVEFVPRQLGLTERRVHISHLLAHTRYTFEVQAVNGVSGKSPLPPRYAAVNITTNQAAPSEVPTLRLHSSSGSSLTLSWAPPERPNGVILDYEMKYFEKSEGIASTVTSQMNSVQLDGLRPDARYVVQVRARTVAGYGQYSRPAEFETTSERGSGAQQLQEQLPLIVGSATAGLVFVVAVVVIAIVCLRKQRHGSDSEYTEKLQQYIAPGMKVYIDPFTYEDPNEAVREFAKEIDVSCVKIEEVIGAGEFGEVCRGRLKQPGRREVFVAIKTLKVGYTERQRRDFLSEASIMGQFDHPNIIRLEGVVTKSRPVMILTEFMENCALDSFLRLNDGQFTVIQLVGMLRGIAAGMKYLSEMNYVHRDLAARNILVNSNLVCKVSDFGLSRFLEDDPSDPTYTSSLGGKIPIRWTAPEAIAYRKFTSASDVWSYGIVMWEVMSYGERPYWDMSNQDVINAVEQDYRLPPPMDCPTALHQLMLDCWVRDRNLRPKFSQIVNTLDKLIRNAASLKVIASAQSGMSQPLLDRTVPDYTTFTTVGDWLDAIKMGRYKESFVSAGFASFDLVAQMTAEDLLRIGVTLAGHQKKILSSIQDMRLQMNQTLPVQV
As to conditions: at 1 µM.

Assay [5] has as its target T3, Ephrin type-B receptor 3 (Homo sapiens). The following applies: at 10 µM.
In assay [6] the target is T4, Ephrin type-B receptor 4 (Homo sapiens) (UniProt P54760).
T4 sequence (whole entry): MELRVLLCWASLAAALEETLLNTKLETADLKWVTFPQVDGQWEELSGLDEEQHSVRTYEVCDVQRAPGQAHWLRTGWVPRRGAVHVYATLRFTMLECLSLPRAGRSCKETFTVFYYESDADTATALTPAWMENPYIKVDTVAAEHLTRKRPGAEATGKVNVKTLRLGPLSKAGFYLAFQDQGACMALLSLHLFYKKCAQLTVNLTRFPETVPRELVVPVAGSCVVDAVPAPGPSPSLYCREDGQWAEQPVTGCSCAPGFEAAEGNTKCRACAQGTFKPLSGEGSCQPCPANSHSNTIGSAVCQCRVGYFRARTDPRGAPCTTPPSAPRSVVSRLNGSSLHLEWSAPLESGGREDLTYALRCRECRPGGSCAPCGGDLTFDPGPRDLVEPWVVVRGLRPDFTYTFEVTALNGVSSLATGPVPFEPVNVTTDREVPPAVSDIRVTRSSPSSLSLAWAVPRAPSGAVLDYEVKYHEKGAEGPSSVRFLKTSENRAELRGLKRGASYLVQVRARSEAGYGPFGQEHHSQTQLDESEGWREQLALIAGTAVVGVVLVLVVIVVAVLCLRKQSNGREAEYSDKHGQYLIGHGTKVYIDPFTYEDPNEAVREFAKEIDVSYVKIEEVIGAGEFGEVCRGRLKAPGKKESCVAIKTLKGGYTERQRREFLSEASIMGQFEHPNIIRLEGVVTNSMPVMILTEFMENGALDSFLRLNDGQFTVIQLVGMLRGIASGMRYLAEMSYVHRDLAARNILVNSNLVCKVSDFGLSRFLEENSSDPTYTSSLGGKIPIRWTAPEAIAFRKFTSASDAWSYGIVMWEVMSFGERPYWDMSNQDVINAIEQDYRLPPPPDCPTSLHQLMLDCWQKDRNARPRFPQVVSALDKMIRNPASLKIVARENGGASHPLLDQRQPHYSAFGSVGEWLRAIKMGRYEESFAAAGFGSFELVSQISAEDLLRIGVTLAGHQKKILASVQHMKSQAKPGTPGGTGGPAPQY
The following applies: at 1 µM.

For assay [7], the target named is T4, Ephrin type-B receptor 4 (Homo sapiens). As to conditions: at 10 µM.
The target of assay [8] is Receptor tyrosine-protein kinase erbB-4 (Homo sapiens) (UniProt Q15303). The following applies: at 1 µM.
Assay [9] shares this target. As to conditions: at 10 µM.
In assay [10] the target is Focal adhesion kinase 1 (Homo sapiens) (UniProt Q05397). The following applies: at 1 µM.

The structures appear in SMILES notation.

Chain of Receptor tyrosine-protein kinase erbB-4 (Homo sapiens) (Q15303 whole entry): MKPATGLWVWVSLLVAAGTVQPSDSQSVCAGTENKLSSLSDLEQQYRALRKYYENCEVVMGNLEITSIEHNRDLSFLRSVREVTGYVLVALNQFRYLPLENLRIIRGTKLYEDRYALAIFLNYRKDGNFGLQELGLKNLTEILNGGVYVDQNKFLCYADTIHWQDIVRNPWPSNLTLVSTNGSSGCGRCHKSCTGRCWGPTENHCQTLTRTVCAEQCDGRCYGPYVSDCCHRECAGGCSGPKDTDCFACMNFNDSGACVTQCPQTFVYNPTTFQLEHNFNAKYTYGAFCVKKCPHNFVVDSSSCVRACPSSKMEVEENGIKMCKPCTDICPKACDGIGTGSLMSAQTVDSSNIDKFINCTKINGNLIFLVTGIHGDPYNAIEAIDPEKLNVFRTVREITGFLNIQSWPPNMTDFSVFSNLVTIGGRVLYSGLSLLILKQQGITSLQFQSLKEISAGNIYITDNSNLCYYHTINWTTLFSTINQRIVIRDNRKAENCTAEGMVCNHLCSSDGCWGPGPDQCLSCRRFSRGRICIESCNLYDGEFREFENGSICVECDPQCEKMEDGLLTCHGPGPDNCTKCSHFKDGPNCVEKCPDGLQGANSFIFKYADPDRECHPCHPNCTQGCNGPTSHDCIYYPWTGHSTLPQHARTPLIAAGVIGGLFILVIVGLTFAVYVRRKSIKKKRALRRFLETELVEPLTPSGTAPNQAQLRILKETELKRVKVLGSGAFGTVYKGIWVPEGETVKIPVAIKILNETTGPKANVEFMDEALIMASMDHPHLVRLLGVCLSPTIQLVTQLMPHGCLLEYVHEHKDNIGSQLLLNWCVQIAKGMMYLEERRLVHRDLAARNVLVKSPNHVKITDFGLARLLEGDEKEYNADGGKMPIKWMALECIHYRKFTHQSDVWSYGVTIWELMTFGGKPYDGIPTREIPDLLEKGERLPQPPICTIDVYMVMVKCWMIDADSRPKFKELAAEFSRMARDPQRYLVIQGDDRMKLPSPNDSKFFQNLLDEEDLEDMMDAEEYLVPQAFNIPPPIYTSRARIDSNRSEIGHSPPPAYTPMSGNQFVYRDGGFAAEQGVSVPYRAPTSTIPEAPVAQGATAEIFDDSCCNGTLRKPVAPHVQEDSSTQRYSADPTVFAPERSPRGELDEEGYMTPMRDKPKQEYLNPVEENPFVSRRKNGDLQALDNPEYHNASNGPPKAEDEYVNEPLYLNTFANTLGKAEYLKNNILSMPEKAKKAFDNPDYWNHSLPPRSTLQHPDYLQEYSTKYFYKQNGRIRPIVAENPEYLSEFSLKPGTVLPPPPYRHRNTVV
Chain of Focal adhesion kinase 1 (Homo sapiens) (Q05397 2-1052 limits assumed): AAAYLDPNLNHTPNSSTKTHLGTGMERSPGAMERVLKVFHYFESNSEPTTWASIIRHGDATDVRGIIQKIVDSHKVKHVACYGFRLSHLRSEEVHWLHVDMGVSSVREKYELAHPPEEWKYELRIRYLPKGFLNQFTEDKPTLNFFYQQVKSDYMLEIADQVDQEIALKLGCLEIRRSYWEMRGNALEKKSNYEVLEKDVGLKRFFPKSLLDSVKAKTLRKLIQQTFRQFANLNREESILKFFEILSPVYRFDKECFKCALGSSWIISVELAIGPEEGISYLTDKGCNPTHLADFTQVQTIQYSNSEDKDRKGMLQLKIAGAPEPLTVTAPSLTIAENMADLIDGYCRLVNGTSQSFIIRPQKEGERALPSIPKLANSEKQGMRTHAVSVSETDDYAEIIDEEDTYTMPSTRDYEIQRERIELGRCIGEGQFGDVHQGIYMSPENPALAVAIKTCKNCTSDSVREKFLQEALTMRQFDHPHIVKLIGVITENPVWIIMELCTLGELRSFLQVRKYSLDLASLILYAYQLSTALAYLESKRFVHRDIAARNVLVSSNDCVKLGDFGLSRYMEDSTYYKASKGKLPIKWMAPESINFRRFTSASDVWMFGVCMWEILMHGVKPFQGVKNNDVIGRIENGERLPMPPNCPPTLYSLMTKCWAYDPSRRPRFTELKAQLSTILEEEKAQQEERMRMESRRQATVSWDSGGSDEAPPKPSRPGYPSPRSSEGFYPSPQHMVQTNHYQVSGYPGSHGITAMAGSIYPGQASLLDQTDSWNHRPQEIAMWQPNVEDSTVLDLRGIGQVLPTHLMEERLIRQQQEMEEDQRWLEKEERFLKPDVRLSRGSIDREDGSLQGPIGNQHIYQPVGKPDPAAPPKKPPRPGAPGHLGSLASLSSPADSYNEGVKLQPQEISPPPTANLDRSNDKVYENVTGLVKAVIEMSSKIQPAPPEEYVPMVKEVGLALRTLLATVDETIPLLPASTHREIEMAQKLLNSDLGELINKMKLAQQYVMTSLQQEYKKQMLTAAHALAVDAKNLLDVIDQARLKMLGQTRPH

The term residual activity denotes the signal under treatment as a percentage of the control signal. For `COc1cc2ncnc(Nc3ccc(O)c(Br)c3)c2cc1OC`, the residual activity is 10% in [1]; 65% in [2]; 1% in [3]; 99% (inactive) in [4]; 123% in [5]; 19% in [6]. Also, the residual activity in assay [7] is 0%; in assay [8], 16%; in assay [9], -1%; in assay [10], 106%.

The values are drawn from ChEMBL document CHEMBL2218924, “A broad activity screen in support of a chemogenomic map for kinase signalling research and drug discovery” (Biochem J, 2013).
